# Measured values reported in PubChem BioAssay (NCATS).
# Records with an inconclusive call do not appear. Where a call stands in place of a potency, no number is given. Activity calls are given as the source filed them. Calls come from the whole dose curve; as a rule, active = well fitted inhibition curve with a large enough effect; inconclusive = small, poorly fitted or top-dose-only effect; inactive = flat fitted curve, though single readings scatter.
# Experiments:
# Test in all cases: qHTS profiling for inhibitors of Plasmodium falciparum proliferation (AID 504749); note: nearly all actives have a fitted effect of over 60% in size
# Conditions in all cases: P. falciparum in erythrocytes, SYBR Green DNA, 72 h; series mostly up to 28.7 µM
# [1] = system: CP191
# Summary of the method: (§1)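 In a 72 h erythrocytic culture (37 C, humidified, 5% CO2) at 2.5% hematocrit and 0.3% starting parasitemia, compounds were tested; SYBR Green I in detergent lysis buffer stained parasite DNA overnight.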
# [2] = system: CP192
# Summary of the method: as §1
# [3] = system: CP194
# Summary of the method: as §1
# [4] = system: CP201
# Summary of the method: as §1
# [5] = system: CP203
# Summary of the method: as §1
# [6] = system: CP211
# Summary of the method: as §1
# [7] = system: CP215
# Summary of the method: as §1
# [8] = system: CP217
# Summary of the method: as §1
# [9] = system: CP237
# Summary of the method: as §1
# [10] = system: CP238
# Summary of the method: as §1
# [11] = system: CP247
# Summary of the method: as §1
# [12] = system: CP250
# Summary of the method: as §1
# [13] = system: CP252
# Summary of the method: as §1
# [14] = system: CP256
# Summary of the method: as §1
# [15] = system: CP260
# Summary of the method: as §1
# [16] = system: CP262
# Summary of the method: as §1
# [17] = system: CP265
# Summary of the method: as §1
# [18] = system: CP266
# Summary of the method: as §1
# [19] = system: CP268
# Summary of the method: as §1
# [20] = system: CP269
# Summary of the method: as §1
# Potency is the fitted concentration of half-maximal effect.
SMILES,Potency [1],Potency [2],Potency [3],Potency [4],Potency [5],Potency [6],Potency [7],Potency [8],Potency [9],Potency [10],Potency [11],Potency [12],Potency [13],Potency [14],Potency [15],Potency [16],Potency [17],Potency [18],Potency [19],Potency [20]
CCCCN(CCCC)CCC(O)c1cc2c(Cl)cc(Cl)cc2c2cc(C(F)(F)F)ccc12 (stereo not drawn),12.6 nM (active),10.2 nM (active),32.2 nM (active),51 nM (active),22.8 nM (active),64.2 nM (active),28.7 nM (active),12.6 nM (active),5.6 nM (active),7.9 nM (active),17.8 nM (active),31.6 nM (active),15.8 nM (active),141 nM (active),6.3 nM (active),18.1 nM (active),31.6 nM (active),90.7 nM (active),51 nM (active),16.1 nM (active)
O=P(O)(O)C(O)(Cn1ccnc1)P(=O)(O)O,inactive,inactive,inactive,inactive,–,inactive,inactive,inactive,inactive,inactive,inactive,inactive,inactive,inactive,inactive,inactive,inactive,inactive,inactive,inactive
CN(C)c1ccc2nc3ccc(=[N+](C)C)cc-3sc2c1,79.4 nM (active),67.5 nM (active),75.7 nM (active),67.5 nM (active),33.8 nM (active),60.1 nM (active),120 nM (active),89.1 nM (active),12.6 nM (active),100 nM (active),141 nM (active),141 nM (active),89.1 nM (active),63.1 nM (active),25.1 nM (active),19 nM (active),89.1 nM (active),75.7 nM (active),37.9 nM (active),84.9 nM (active)
Cc1cc2cc3c(C)cc(=O)oc3c(C)c2o1,inactive,inactive,inactive,inactive,inactive,inactive,inactive,inactive,inactive,inactive,inactive,inactive,inactive,inactive,inactive,inactive,inactive,inactive,inactive,inactive
O=c1oc2cc(O)ccc2s1,inactive,inactive,inactive,inactive,inactive,inactive,inactive,inactive,inactive,inactive,inactive,–,inactive,inactive,inactive,inactive,inactive,inactive,inactive,inactive
CCOC(=O)c1c(C)n(C)c2ccc(O)cc12,inactive,inactive,inactive,inactive,inactive,–,inactive,inactive,inactive,inactive,inactive,inactive,inactive,inactive,inactive,inactive,inactive,inactive,inactive,inactive
CN(C)CCc1c[nH]c2ccc(Cn3cncn3)cc12,inactive,inactive,inactive,inactive,inactive,inactive,inactive,inactive,inactive,inactive,inactive,–,inactive,inactive,inactive,inactive,inactive,inactive,inactive,inactive
O=C1c2ccccc2-c2n[nH]c3cccc1c23,inactive,inactive,inactive,inactive,inactive,inactive,–,inactive,inactive,inactive,inactive,inactive,inactive,inactive,inactive,inactive,inactive,inactive,inactive,inactive
Cc1nc2n(c(=O)c1CCN1CCC(c3noc4cc(F)ccc34)CC1)CCCC2,inactive,inactive,inactive,inactive,inactive,inactive,inactive,inactive,–,inactive,inactive,inactive,inactive,inactive,–,inactive,inactive,inactive,inactive,inactive
Cc1ncc([N+](=O)[O-])n1CC(C)O (stereo not drawn),inactive,inactive,inactive,inactive,inactive,inactive,inactive,inactive,inactive,inactive,inactive,inactive,inactive,inactive,–,inactive,inactive,inactive,inactive,inactive
c1ccc2[nH]c(-c3cscn3)nc2c1,inactive,inactive,inactive,inactive,inactive,inactive,inactive,inactive,inactive,inactive,–,–,inactive,inactive,inactive,inactive,inactive,inactive,inactive,inactive
O=C1CCc2ccc(OCCCCN3CCN(c4cccc(Cl)c4Cl)CC3)cc2N1,8910 nM (active),inactive,inactive,inactive,inactive,inactive,inactive,–,14100 nM (active),–,–,–,–,inactive,11200 nM (active),inactive,inactive,inactive,inactive,inactive
C[C@H](Cn1cnc2c(N)ncnc21)OCP(=O)(O)O,inactive,inactive,inactive,inactive,inactive,inactive,inactive,inactive,inactive,inactive,inactive,inactive,inactive,inactive,–,inactive,inactive,inactive,inactive,inactive
CN(C)C(=O)COC(=O)Cc1ccc(OC(=O)c2ccc(N=C(N)N)cc2)cc1,inactive,inactive,inactive,inactive,inactive,inactive,–,inactive,inactive,inactive,inactive,inactive,inactive,inactive,inactive,inactive,inactive,inactive,inactive,inactive
